Records with an inconclusive call do not appear. Active and inactive are the calls of the source. Unless noted, calls come from the whole dose curve; as a rule, active = well fitted curve in the direction sought with a large enough effect in the repeat runs; inconclusive = weak or mixed curves; inactive = no such curve, though single readings can be large; an effect the other way counts as inactive or inconclusive.
Legend:
[1] = qHTS assay to identify small molecule agonists of the peroxisome proliferator-activated receptor delta (PPARd) signaling pathway - cell viability counter screen (AID 743211); note: nearly all actives have a fitted effect of over 55% in size; note: potency is the fitted concentration of half-maximal effect
How it was run: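 Viability of GeneBLAzer PPARd UAS-bla HEK293H cells was assessed after 17 h compound incubation at 37C, using CellTiter-Glo reagent added after the reporter read and luminescence recorded 30 min later.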

[2] = target: Peroxisome proliferator-activated receptor delta (Homo sapiens) (UniProt Q03181); test: qHTS assay to identify small molecule agonists of the peroxisome proliferator-activated receptor delta (PPARd) signaling pathway (AID 743212; calls by dose curve; note: potency is the fitted concentration of half-maximal effect)
How it was run: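 A PPARd-bla HEK293H line with beta-lactamase under an Upstream Activator Sequence is treated with compounds at 37 C. Substrate loading for 2 h at room temperature precedes the fluorescence measurement.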

[3] = target: Peroxisome proliferator-activated receptor delta (Homo sapiens) (UniProt Q03181); test: qHTS assay to identify small molecule antagonists of the peroxisome proliferator-activated receptor delta (PPARd) signaling pathway (AID 743215; active = well fitted inhibition curve with a large enough effect in the signal ratio in the repeat runs, not every such curve was filed as active; the % refers to the signal ratio;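 note: cells stimulated with agonist L165041 at 300 nM final during compound exposure; series mostly up to about 62 µM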)
How it was run: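 HEK293H UAS-bla, PPARd; agonist L165041 300 nM final with cpd in DMSO; 37 C 17 h; FRET substrate, RT 2 h; fluorescence intensity.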

[4] = target: Bile acid receptor (Homo sapiens) (UniProt Q96RI1); test: qHTS assay to identify small molecule antagonists of the farnesoid-X-receptor (FXR) signaling pathway (AID 743217; active = well fitted inhibition curve with a large enough effect in the signal ratio in the repeat runs, not every such curve was filed as active; the % refers to the signal ratio)
How it was run: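 GeneBLAzer FXR-UAS-bla HEK 293T, CDCA-stimulated (50 uM final). Compound treatment 16 h, 37 °C. Detection: beta-lactamase cleavage of B/G FRET substrate, fluorescence.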

[5] = qHTS assay to identify small molecule agonists of the farnesoid-X-receptor (FXR) signaling pathway - cell viability counter screen (AID 743218); note: nearly all actives have a fitted effect of over 45% in size; note: potency is the fitted concentration of half-maximal effect
How it was run: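 Parallel cytotoxicity test: compound-treated (16 h, 37 C) HEK 293T FXR-bla reporter cells were lysed with CellTiter-Glo and luminescence recorded.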

[6] = target: Bile acid receptor (Homo sapiens) (UniProt Q96RI1); test: qHTS assay to identify small molecule agonists of the farnesoid-X-receptor (FXR) signaling pathway (AID 743220; active = well fitted activation curve with a large enough effect in the signal ratio in the repeat runs, not every such curve was filed as active; the % refers to the signal ratio)
How it was run: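 Beta-lactamase reporter under UAS control in GeneBLAzer FXR HEK 293T cells (5000/well) measured with LiveBLAzer FRET substrate after 2 h at room temperature. Compound exposure lasted 16 h at 37C.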

[7] = qHTS assay to identify small molecule antagonists of the farnesoid-X-receptor (FXR) signaling pathway - cell viability counter screen (AID 743221; active = well fitted cell-killing curve with a large enough effect in the repeat runs, not every such curve was filed as active; note: nearly all actives have a fitted effect of over 50% in size; note: potency is the fitted concentration of half-maximal effect)
How it was run: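 Quantitative HTS of the Tox21 10K library run in parallel with the beta-lactamase reporter read. HEK 293T cells carrying a UAS-driven bla reporter got compound and 50 uM CDCA (final) for 16 h; ATP-based luminescence followed.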

[8] = target: Vitamin D3 receptor (Homo sapiens) (UniProt P11473); test: qHTS assay to identify small molecule agonists of the vitamin D receptor (VDR) signaling pathway (AID 743222; calls by dose curve)
How it was run: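 In VDR-bla cells, compound-induced beta-lactamase expression is quantified by FRET substrate fluorescence. Treatment lasts 16 h at 37C; substrate develops 2 h at room temperature.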

[9] = target: Vitamin D3 receptor (Homo sapiens) (UniProt P11473); test: qHTS assay to identify small molecule antagonists of the vitamin D receptor (VDR) signaling pathway (AID 743223; active = well fitted inhibition curve with a large enough effect in the signal ratio in the repeat runs, not every such curve was filed as active; the % refers to the signal ratio)
How it was run: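 Fluorescence from LiveBLAzer B/G FRET substrate, read after 2 h at room temperature, reflects beta-lactamase reporter activity in VDR-bla cells treated 16 h at 37C with compounds and agonist 1alpha,25-dihydroxyvitamin D3 (3 nM final).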

[10] = qHTS assay to identify small molecule agonists of the vitamin D receptor (VDR) signaling pathway - cell viability counter screen (AID 743224); note: series mostly up to about 63 µM; nearly all actives have a fitted effect of over 50% in size
How it was run: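 Plated VDR-bla cells (4 h, 37C) received compound, incubated 16 h, then LiveBLAzer substrate 2 h RT; CellTiter-Glo added afterwards, luminescence read at 30 min.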

[11] = qHTS assay to identify small molecule antagonists of the vitamin D receptor (VDR) signaling pathway - cell viability counter screen (AID 743225); note: nearly all actives have a fitted effect of over 50% in size; note: potency is the fitted concentration of half-maximal effect
How it was run: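 Cells (VDR-UAS-bla HEK 293T) are plated, rested 4 h at 37C, dosed with compound and 3 nM final 1-alpha,25-dihydroxy vitamin D3, and incubated 16 h. Viability is taken from CellTiter-Glo luminescence in the reporter wells.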

[12] = qHTS assay to identify small molecule agonists of the NFkB signaling pathway (AID 1159509; active = well fitted curve in the direction sought with a large enough effect in the signal ratio in the repeat runs, not every such curve was filed as active; the % refers to the signal ratio; note: series mostly up to about 61 µM)
How it was run: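 ME-180 NFkB-bla, 2,000 cells/well, overnight plating; cpd pinned in DMSO, 5 h 37 C; B/G FRET substrate 1.5 h RT; ex 405, em 460/530 nm.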

[13] = qHTS assay to identify small molecule agonists of the NFkB signaling pathway - cell viability counter screen (AID 1159515; calls by dose curve; note: series mostly up to about 61 µM; nearly all actives have a fitted effect of over 55% in size)
How it was run: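 Using the same wells as the NFkB reporter read, ME-180 NFkB-bla cells given compounds for 5 hr were assessed for viability via CellTiter-Glo, with luminescence taken after a 30 min room-temperature incubation.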

[14] = qHTS assay to identify small molecule agonists of the endoplasmic reticulum stress response signaling pathway - cell viability counter screen (AID 1159517; calls by dose curve;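 note: HeLa cells carrying an ER stress response element beta-lactamase reporter; series mostly up to about 61 µM; nearly all actives have a fitted effect of over 50% in size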)
How it was run: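 CellTiter-Glo was added to wells already read for beta-lactamase FRET, and luminescence was recorded 30 min later. Cells: ESRE-bla HeLa, 1,500 per well, compound exposure 5 hr at 37 C.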

[15] = qHTS assay to identify small molecule antagonists of the retinoid-related orphan receptor gamma (ROR-gamma) signaling pathway - cell viability counter screen (AID 1159520); note: nearly all actives have a fitted effect of over 50% in size; note: potency is the fitted concentration of half-maximal effect
How it was run: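 Tet-on ROR gamma CHO cells (1,000/well) were plated 4 hr, given compounds in DMSO for 2 hr at 37 C, then induced with 1 uM final doxycycline for 16 hr. Viability was read as ATP by CellTiter-Glo luminescence after 30 min.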

[16] = qHTS assay to identify small molecule agonists of the AP-1 signaling pathway - cell viability counter screen (AID 1159525; calls by dose curve; note: nearly all actives have a fitted effect of over 55% in size)
How it was run: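 ME-180 AP-1-bla, 2500 cells/well, Opti-MEM + 0.5% dialyzed FBS; overnight 37 °C; cpd 15-pt titration, 5 h 37 °C; CellTiter-Glo 30 min RT; luminescence read; normalised to TOAB and DMSO controls.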

[17] = qHTS assay to identify small molecule agonists of the AP-1 signaling pathway (AID 1159526; calls by dose curve; note: potency is the fitted concentration of half-maximal effect)
[18] = qHTS assay to identify small molecule antagonists of the peroxisome proliferator-activated receptor delta (PPARd) signaling pathway - cell viability counter screen (AID 743213); note: nearly all actives have a fitted effect of over 50% in size; note: potency is the fitted concentration of half-maximal effect
How it was run: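 Viability counter-screen, qHTS format: PPARd-bla HEK293H, L165041 300 nM final, 17 h compound exposure at 37 C, CellTiter-Glo luminescence after 30 min RT.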

[19] = target: Nuclear receptor ROR-gamma (Homo sapiens) (UniProt P51449); test: qHTS assay to identify small molecule antagonists of the retinoid-related orphan receptor gamma (ROR-gamma) signaling pathway (AID 1159521; note: nearly all actives have a fitted effect of over 50% in size; note: potency is the fitted concentration of half-maximal effect)
How it was run: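 RORγ antagonism is scored from reduced reporter luminescence in Tet-on CHO cells. Induction used 1 uM final doxycycline hyclate for 16 h at 37 C, following a 2 h compound exposure.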

Measured: Potency

Sequence of Bile acid receptor (Homo sapiens) (Q96RI1 whole entry, looked up): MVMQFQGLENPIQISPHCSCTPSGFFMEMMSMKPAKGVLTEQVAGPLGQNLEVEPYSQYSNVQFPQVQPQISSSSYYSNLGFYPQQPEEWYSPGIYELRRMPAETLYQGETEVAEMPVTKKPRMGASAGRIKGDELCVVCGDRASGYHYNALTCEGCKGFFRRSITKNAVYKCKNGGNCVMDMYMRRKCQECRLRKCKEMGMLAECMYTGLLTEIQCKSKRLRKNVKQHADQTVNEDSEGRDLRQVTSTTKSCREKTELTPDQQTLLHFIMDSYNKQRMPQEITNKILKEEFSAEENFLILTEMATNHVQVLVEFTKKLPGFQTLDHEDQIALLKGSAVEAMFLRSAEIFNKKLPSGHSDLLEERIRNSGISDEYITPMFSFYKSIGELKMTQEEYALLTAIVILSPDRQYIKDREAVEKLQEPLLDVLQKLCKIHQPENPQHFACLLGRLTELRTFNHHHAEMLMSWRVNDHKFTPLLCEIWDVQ
Sequence of Peroxisome proliferator-activated receptor delta (Homo sapiens) (Q03181 whole entry, looked up): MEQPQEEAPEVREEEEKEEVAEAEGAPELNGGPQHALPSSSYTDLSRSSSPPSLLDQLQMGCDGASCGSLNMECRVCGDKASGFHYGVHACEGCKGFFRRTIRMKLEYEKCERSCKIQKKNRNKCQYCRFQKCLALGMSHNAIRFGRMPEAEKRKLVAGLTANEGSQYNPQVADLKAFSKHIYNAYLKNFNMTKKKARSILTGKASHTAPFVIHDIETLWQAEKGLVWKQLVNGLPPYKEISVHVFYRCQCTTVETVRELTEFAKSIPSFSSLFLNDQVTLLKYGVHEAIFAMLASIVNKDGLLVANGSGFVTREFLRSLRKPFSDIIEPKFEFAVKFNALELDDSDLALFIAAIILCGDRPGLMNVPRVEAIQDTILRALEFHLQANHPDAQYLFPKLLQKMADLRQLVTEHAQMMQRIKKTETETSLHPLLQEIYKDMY
Sequence of Vitamin D3 receptor (Homo sapiens) (P11473 whole entry, looked up): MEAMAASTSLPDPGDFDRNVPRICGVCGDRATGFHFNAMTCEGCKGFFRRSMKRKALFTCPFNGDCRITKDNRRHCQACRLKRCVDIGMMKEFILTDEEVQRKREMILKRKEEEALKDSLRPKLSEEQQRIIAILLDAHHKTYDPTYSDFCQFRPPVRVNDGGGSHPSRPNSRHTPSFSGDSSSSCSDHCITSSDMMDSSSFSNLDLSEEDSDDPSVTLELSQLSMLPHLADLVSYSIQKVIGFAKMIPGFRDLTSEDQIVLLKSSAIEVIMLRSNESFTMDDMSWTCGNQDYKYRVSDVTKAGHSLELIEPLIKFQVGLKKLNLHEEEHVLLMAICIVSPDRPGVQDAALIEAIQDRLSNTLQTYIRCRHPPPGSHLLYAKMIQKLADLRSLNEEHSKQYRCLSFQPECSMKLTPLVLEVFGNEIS

O=C(O)c1ccc(OCCCOc2ccc(C(=O)O)cc2)cc1
not listed: [18] | [19]
inactive: all other assays above

CC1CC(C)C(=O)C1=O (stereo unspecified)
not listed: [4] | [6] | [8] | [9] | [19]
inactive: all other assays above

CC1(C)O[C@@H]2C[C@H]3[C@@H]4C[C@H](F)C5=CC(=O)C=C[C@]5(C)[C@H]4[C@@H](O)C[C@]3(C)[C@]2(C(=O)CO)O1
not listed: [8] | [9] | [17] | [19]
inactive: all other assays above

COc1ccccc1Oc1c(NS(=O)(=O)c2ccc(C(C)(C)C)cc2)nc(-c2ncccn2)nc1OCCO
active: [19] 18.8 µM
not listed: [3] | [4] | [6] | [8] | [10] | [16] | [17]
inactive: all other assays above

O=C1c2ccccc2C(=O)C1c1nc2ccccc2c(Br)c1O
not listed: [3] | [4] | [6] | [11] | [16] | [17] | [19]
inactive: all other assays above

CCOC(=O)c1ccccc1C(=C1C=C(Br)C(=O)C(Br)=C1)c1cc(Br)c(O)c(Br)c1
active: [15] 51.3 µM | [19] 22.9 µM
inactive: [1] | [18] | [8] | [10] | [11] | [12] | [13] | [16]

CC(=O)OCCN(CCOC(C)=O)c1ccc(N=Nc2ccc([N+](=O)[O-])cc2C#N)cc1
not listed: [2] | [3] | [4] | [6] | [9] | [15] | [19]
inactive: all other assays above

O=Cc1c2ccccc2c(Cl)c2ccccc12
active: [2] 10.7 µM
not listed: [3] | [4] | [6] | [16] | [17] | [19]
inactive: all other assays above

c1csc(SSc2cccs2)c1
inactive: [18] | [5] | [8] | [9] | [10] | [11] | [12] | [13] | [14] | [16]

C/C=C(/C(=C/C)c1ccc(O)cc1)c1ccc(O)cc1
inactive: [2] | [6] | [8] | [10] | [11] | [12] | [13] | [14] | [17]

COC(=O)CS
not listed: [3] | [4] | [6] | [9] | [14] | [17]
inactive: all other assays above

CC(C)(C)C(=O)C(=O)O
not listed: [7] | [9] | [14]
inactive: all other assays above

CCCCC(CC)COP(=O)(O)O (stereo unspecified)
active: [17] 39.6 µM
not listed: [2] | [3] | [4] | [7] | [9] | [14]
inactive: all other assays above

CCc1ccccc1
not listed: [4] | [6] | [14] | [16]
inactive: all other assays above

CCOc1ccc(Cc2nccc3cc(OCC)c(OCC)cc23)cc1OCC
not listed: [3] | [4] | [5] | [6] | [9] | [15] | [19]
inactive: all other assays above

COc1cc(Nc2c(C#N)cnc3cc(OCCCN4CCN(C)CC4)c(OC)cc23)c(Cl)cc1Cl
inactive: [8] | [12] | [13] | [14] | [16]
active: [1] 26.6 µM | [5] 13.3 µM | [7] 26.6 µM | [11] 19 µM

C[C@H]1c2cccc(O)c2C(O)=C2C(=O)[C@]3(O)C(O)=C(C(N)=O)C(=O)[C@@H](N(C)C)[C@@H]3[C@@H](O)[C@@H]21
inactive: [1] | [18] | [5] | [7] | [10] | [11] | [12] | [13] | [14]
active: [19] 29.8 µM

O=C(OCC(O)CO)c1ccccc1Nc1ccnc2cc(Cl)ccc12 (stereo unspecified)
active: [1] 33.5 µM | [18] 26.6 µM
inactive: [11] | [12] | [13] | [14] | [16] | [17]

CC(C)COCC(CN(Cc1ccccc1)c1ccccc1)N1CCCC1 (stereo unspecified)
active: [1] 21.1 µM | [5] 33.5 µM | [19] 23.7 µM
inactive: [6] | [12] | [13] | [14]

CCC1NC(=O)c2cc(S(N)(=O)=O)c(Cl)cc2N1 (stereo unspecified)
not listed: [3] | [4] | [6] | [7] | [14]
inactive: all other assays above

Reference: PubChem BioAssay (Tox21)
